Mdm2 MdmX PPI: human Mdm2/MdmX binding inhibition | O15151+Q00987 | SaOS-2 split-luciferase Mdm2/MdmX complementation, luminescence | inhibition, % at 8 µM | 330,000 compounds, 3% hits | AID 485346;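 active means inhibition of at least 50% at 8 µM in the primary screen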
Beta cell apopt: beta cell apoptosis inhibition. AID 435005. 300,000 compounds, 0.8% hits. protection from apoptosis, % (no concentration beside the values). INS-1E cytokine-induced death, ATP luminescence, 48 h; percent of positive-control rescue, neutral wells zero;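 active means Every replicate reaches about 75%, or at least half do and their mean reaches it too, limit read from the data; inconclusive means At least half of replicates reach the limit but their mean does not; inactive means Under half of replicates reach the limit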;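 further: 0% = cytokine-treated negative control wells and 100% = positive control rescue; higher means more ATP so stronger rescue from cytokine killing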
697 NFkB inh: inhibitors of the PMA/ionomycin-induced NF-kB reporter in 697 B cells | inhibition, % at 4 µM | 330,000 compounds, 0.33% hits | 697 B-cell NF-kB luciferase reporter, 16 h; in the data active means inhibition above about 35%
A1 inh: inhibitors of the anti-apoptotic protein A1, read as caspase activation; MEF A1-2A-BIM cells, Caspase-Glo 3/7 luminescence, 3 h; percent of clofoctol response, vehicle zero; 330,000 compounds, 0.066% hits; caspase activation, % (no concentration beside the values);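 active means over half of replicate activation scores above 10%, or exactly half above 10 with the replicate mean above 10; inconclusive means replicate mean below 10 yet half the replicates above 10; inactive means over half of replicates below 10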
NTR1 ag: agonists of human neurotensin receptor NTR1 | P30989 | NTR1-U2OS beta-arrestin-GFP spot imaging, agonist mode | activation, % at 20 µM | 330,000 compounds, 0.17% hits;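 active means activation at or above 40% of the spot to cytoplasm intensity ratio, with at least 20 cells analyzed; inconclusive means wells under 20 cells, flagged as cytotoxic or low count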;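 further: 0% = DMSO without peptide and 100% = 100 nM NTR1 peptide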
Jurkat NFkB inh: lowers PMA/ionomycin-induced NF-kB signal in Jurkat cells; PMA/ionomycin-induced NF-kB luciferase reporter, luminescence; inhibition, % at 4 µM; 330,000 compounds, 0.53% hits; in the data active means inhibition above about 50%
Active calls of the source: *; ? = inconclusive; . = not tested or not shown. Rows were chosen to be rich in hits. Some 3.8% of all compounds tested hit in one or more screens of this group.

SMILES	Mdm2 MdmX PPI	Beta cell apopt	697 NFkB inh	A1 inh	NTR1 ag	Jurkat NFkB inh
O=C(COC(=O)C1CC(=O)N(Cc2ccco2)C1)Nc1nc(-c2ccc(F)cc2)cs1 (stereo not given)	20.4	5.1	-12.2	-10.1	0.2	7.3
CC(=O)Oc1ccc(N(C(C)=O)S(=O)(=O)c2cccs2)c2ccccc12	9.6	92.7*	25.8	0.0	2.3	40.3
CC1=NNC(=O)/C1=C\c1cn(-c2ccccc2)nc1-c1ccccc1	.	109.1*	.	3.8	.	.
Cc1ccc(C(=O)C(C)OC(=O)C2CCN(c3ccc(C(F)(F)F)cn3)CC2)cc1 (stereo not given)	6.5	.	17.1	.	3.7	3.7
CC(OC(=O)c1nn(C)c(=O)c2ccccc12)C(=O)Nc1ccc(S(N)(=O)=O)cc1 (stereo not given)	6.5	1.1	28.4	2.3	0.8	1.1
O=C(COc1ccc(F)cc1Br)Nc1ccccc1N1CCOCC1	21.1	.	2.8	.	6.6	5.1
Cc1cc(S(=O)(=O)NCc2ccncc2)c(C)cc1Br	24.4	74.7*	0.2	0.3	0.7	37.4
COc1ccc(NS(=O)(=O)c2ccc(N3CCOCC3)c(N)c2)cc1	-6.5	76.4*	-25.4	-2.5	-0.9	24.9
Cc1ccccc1NC(=S)Nc1cccc2cnccc12	5.4	128.8*	7.0	1.0	-0.8	34.0
Cc1cc([N+](=O)[O-])nn1Cc1ccc(C(=O)N/N=C/c2ccc(O)cc2O)cc1	49.6	97.7*	-59.7	0.0	4.8	4.5
CCCc1nc2ccccc2c(=O)n1/N=C/c1ccccc1O	4.8	96.8*	2.3	-1.2	2.4	13.3
Cc1cc(-c2ccccc2)c2ccc(NC(=O)C(C)(C)C)nc2n1	-15.5	9.2	1.6	0.5	6.2	-24.9
O=S(=O)(Nc1ccc(-c2csc(-c3ccccc3)n2)cc1)c1ccc(F)cc1	35.3	16.8	9.9	2.4	29.5	-11.0
CC(C)c1ccc(N2C(=NC(=O)C3CCCO3)SC3CS(=O)(=O)CC32)cc1 (stereo not given)	5.7	-3.2	6.6	-0.6	-0.5	10.9
COc1ccc2cc(C#N)c(SCC(=O)Nc3nonc3C)nc2c1	-0.6	6.7	-16.6	-1.8	1.2	1.4
O=C(Cc1ccc([N+](=O)[O-])cc1)N/N=C/c1ccc([N+](=O)[O-])o1	23.4	97.2*	7.6	-0.1	1.7	-5.0
Clc1ccccc1CN1CCC(Cc2ccccc2)CC1	22.5	2.8	13.4	0.3	1.1	-17.4
COc1ccccc1N1C(=O)c2cccc3c(Cl)ccc(c23)C1=O	16.1	5.9	-6.9	7.8*	5.1	24.5
COc1ccc(C2/C=C\CN(C(=O)C3CC3)[C@H](Cc3ccccc3)C(=O)N2Cc2ccc(F)cc2)cc1 (stereo not given in full)	39.6	86.0*	12.0	-0.8	4.1	15.2
O=[N+]([O-])c1ccc(S(=O)(=O)Nc2ccccn2)cc1	-13.1	-4.6	-26.4	1.5	-1.1	-2.9
CC(C)CCCCCCNC(=S)Nc1ccc(S(=O)(=O)N2CCOCC2)cc1	29.3	97.7*	-24.9	-0.3	16.8	4.3
Cc1ccc(S(=O)(=O)N2CCOCC2)cc1NC(=O)COC(=O)CCC(=O)c1ccc(F)cc1	25.8	.	3.0	.	1.3	3.5
O=[N+]([O-])/C=C/c1cn(Cc2ccc(Cl)cc2)c2ccccc12	26.2	0.2	-2.1	9.1*	1.2	5.1
CCc1ccc(N2CC(C(=O)OCC(=O)Nc3ccc([N+](=O)[O-])cc3)CC2=O)cc1 (stereo not given)	25.7	-8.4	9.3	0.4	4.4	1.1
N#Cc1ccc(-c2ccc(Cl)cc2)nc1SCC(=O)c1cccc(Cl)c1	31.3	90.8*	3.7	-1.3	-2.3	-12.3
SMILES	Mdm2 MdmX PPI	Beta cell apopt	697 NFkB inh	A1 inh	NTR1 ag	Jurkat NFkB inh
Cc1ccc(S(=O)(=O)Nc2ccc(C(OC(=O)c3ccccc3[N+](=O)[O-])(C(F)(F)F)C(F)(F)F)cc2)cc1	13.4	110.0*	-21.2	-0.7	16.0	-7.0
O=C(Nc1ccc(OCC(=O)N2CCC(Cc3ccccc3)CC2)cc1)c1ccco1	21.3	98.1*	15.4	-0.4	3.3	5.0
Cc1ccc(-c2[nH]ncc2/C=N/n2c(COc3ccccc3C)nc3ccccc3c2=O)cc1	29.7	93.1*	13.7	1.8	5.1	4.0
CCCC(=O)NC(c1ccccc1Cl)c1c(O)ccc2ccccc12 (stereo not given)	31.1	1.7	-10.2	0.2	1.1	6.6
Cc1ccc(NC(=O)c2c(-c3c(F)cccc3Cl)noc2C)cc1F	15.7	95.7*	9.0	-0.2	16.6	-15.1
O=C(N/N=C/c1cc(Cl)ccc1O)C(=O)Nc1ccccc1OC(F)(F)C(F)F	.	89.4*	.	0.5	.	.
Cc1cc[n+](CC(=O)c2ccccc2)c2ccccc12	34.6	117.0*	13.5	0.0	-0.1	0.7
Cc1cc(C)c[n+](C2=C([O-])c3ccccc3C(=O)/C2=N\S(=O)(=O)c2cccs2)c1	12.6	106.7*	-12.5	0.1	-0.3	10.0
O=C(N/N=C(\c1ccccc1)c1ccccn1)c1ccccc1Cl	40.4	94.4*	-16.2	0.1	3.9	45.1
CC[N+](C)(C)CC/C=C1/c2ccccc2Sc2ccc(Cl)cc21	34.0	3.9	-6.9	-0.6	0.1	-6.8
CN(C)C(CNC(=O)CSc1nc2ccccc2c(=O)n1Cc1ccco1)c1ccccc1 (stereo not given)	-26.5	1.7	-1.7	2.3	-0.4	-4.7
CN1CCN(c2ccc(C(F)(F)F)cc2NC(=O)Nc2ccccc2)CC1	49.9	7.5	-8.9	1.6	3.4	-0.7
O=C(NCCOCCOCCNC(=O)c1cccnc1)c1cccnc1	-0.3	119.8*	-8.1	1.3	-6.3	-17.8
Cc1[nH]n(-c2ccccc2)c(=O)c1/C=N/NC(=O)c1cccc(F)c1	41.1	92.1*	-4.7	-1.4	0.7	6.7
C=CCN=C1N[C@@H](c2cccc(C(F)(F)F)c2)C(C(=O)OC)=C(C)N1CC	14.7	-7.2	-6.0	0.5	-3.8	2.1
CCOc1cc(C)c(S(=O)(=O)Nc2ccc3cn[nH]c3c2)cc1C	30.8	89.1*	-5.7	-0.2	4.2	15.6
CCc1noc(C)c1C(=O)OCC(=O)Nc1cccc(C)c1	7.5	-0.9	18.8	0.9	1.5	1.8
COc1cccc(-c2ccc(-c3noc(-c4ccccc4F)n3)c(OC)n2)c1	-6.6	-0.7	-10.3	0.3	3.3	-21.3
O=C(Nc1cc(-c2ccccc2)nn1C1CCCCC1)c1ccc(Cl)cc1	11.2	97.3*	-2.5	1.4	4.6	6.4
COc1ccc(NS(=O)(=O)c2ccc3oc(SC4CCOC4=O)nc3c2)cc1 (stereo not given)	25.3	-3.5	-29.5	-1.0	68.4*	-7.5
CCCCCCc1ccc(N2C[C@H](Cc3ccccc3)[C@@H](CC(=O)NCc3ccc(OC)cc3)C2=O)cc1	37.2	99.8*	-1.9	0.5	12.9	17.3
CCCCCCc1ccc(N2C[C@H](Cc3ccccc3)[C@@H](CC(=O)Nc3ccccc3)C2=O)cc1	39.0	103.9*	6.3	-0.9	-0.6	5.7

Screening data (PubChem BioAssay)
